Shown are actives, neighbours in structure and some others; about 3.8% of the full set was active somewhere.
tim23-1 inh = growth inhibitors of tim23-1 mutant yeast, primary screen, luminescence, uHTS; S. cerevisiae tim23-1 growth, BacTiter-Glo luminescence, 24 h; inhibition, % at 20 µM; actives 1.3% (n = 330,000); AID 463212, 2010;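 active = growth inhibition of the mutant yeast at or above 50%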;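 note: temperature-sensitive mutant grown at 25 °C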
PfHsp90 set2 = growth inhibition of PfHsp90-expressing yeast, primary screen, antimalarial PfHsp90 inhibitor project, S. cerevisiae, BacTiter-Glo luminescence, single point, set 2; BacTiter-Glo ATP, 48 h; yeast lacking PDR1 and PDR3 efflux regulators; inhibition, % at 9.4 µM; actives 0.32% (n = 310,000);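 active = every replicate shows inhibition above about 80%, whatever the replicate mean, limit read from the data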
tim10-1 inh = growth inhibitors of tim10-1 mutant yeast, primary screen, luminescence, uHTS; actives 2.2% (n = 330,000); S. cerevisiae tim10-1 ts strain growth, BacTiter-Glo, 24 h; inhibition, % at 20 µM;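 active = inhibition of at least 40%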;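 note: mutant grown at 25 °C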
Beta2AR agonist = beta2AR agonists driving receptor internalization, primary screen, cell-based, FAP fluorogen, flow cytometry. Am2.2-beta2AR cells. response, % (concentration not given with the values). actives 0.43% (n = 340,000);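 active = response above a set limit, near 3 SD of response in nonfluorescent compounds, cut at about 42% in these data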
Target sequence (P07550 whole entry, looked up): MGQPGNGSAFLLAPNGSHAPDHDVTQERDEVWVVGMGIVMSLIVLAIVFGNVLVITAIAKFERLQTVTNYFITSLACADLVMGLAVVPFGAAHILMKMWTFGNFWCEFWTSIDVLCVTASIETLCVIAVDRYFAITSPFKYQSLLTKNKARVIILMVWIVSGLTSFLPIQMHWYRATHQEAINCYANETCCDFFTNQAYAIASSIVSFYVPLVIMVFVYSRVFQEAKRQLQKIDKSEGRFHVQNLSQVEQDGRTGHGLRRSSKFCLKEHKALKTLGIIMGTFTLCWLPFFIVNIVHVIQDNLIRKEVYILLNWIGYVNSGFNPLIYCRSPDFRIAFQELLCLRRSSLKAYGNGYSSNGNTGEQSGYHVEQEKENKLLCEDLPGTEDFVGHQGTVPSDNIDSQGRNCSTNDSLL
TIM10 inh = growth inhibitors of isogenic TIM10 control yeast, primary screen, counter-screen for tim10-1 yeast inhibitor project, luminescence, uHTS; S. cerevisiae TIM10 strain growth, BacTiter-Glo luminescence, 24 h; inhibition, % at 10 µM; actives 1.4% (n = 330,000); AID 463195, 2010;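 active = inhibition of 40% or more at the single tested concentration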;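 note: wild-type TIM10 isogenic control strain grown at permissive 25 °C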
tim10-1 conf = growth inhibitors of tim10-1 mutant yeast, confirmation, single concentration, luminescence, S. cerevisiae; actives 56% (n = 7,400); shares compounds with tim10-1 inh; S. cerevisiae tim10-1 ts strain growth, BacTiter-Glo, 24 h; inhibition, % at 20 µM; AID 463213, 2010;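 active = inhibition of yeast growth at or above a set limit in either of two repeat tests at 20 µM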;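 note: tim10-1 mutant grown at permissive 25 °C to find synthetic lethal compounds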
TIM10 conf = growth inhibitors of wild-type TIM10 yeast, confirmation, counter-screen for tim10-1 synthetic lethality project, single concentration, luminescence, S. cerevisiae; shares compounds with TIM10 inh; S. cerevisiae tim10 strain growth, BacTiter-Glo luminescence, 24 h; inhibition, % at 10 µM; actives 63% (n = 4,600);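 active = inhibition of yeast growth at or above a set limit in either of two replicates at 10 µM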; note: this counterscreen used the strain with wild-type TIM10
tim23-1 confirm = tim23-1 mutant yeast growth inhibitors, confirmation, luminescence, single concentration; S. cerevisiae tim23-1 growth, BacTiter-Glo luminescence, 24 h; inhibition, % at 20 µM; actives 83% (n = 4,400); shares compounds with tim23-1 inh;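 active = inhibition above about 39% in either of two replicate wells at 20 µM, limit read from the data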;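 note: temperature-sensitive tim23-1 mutant grown at 25 °C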
B2AR ag CP1 = beta2AR agonists via receptor internalization, confirmation, cell-based, FAP fluorogen, flow cytometry, single point, cherry pick 1. shares compounds with Beta2AR agonist. Am2.2-beta2AR cells, FAP surface receptor; stronger effect = lower value. percent response (surface receptor), % at 10 µM. actives 25% (n = 1,100). AID 540358, 2011;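 active = surface receptor percent response at or below 58%, roughly 3 SD from nonfluorescent compounds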
B2AR FAP counter = fluorescence artifact in beta-2AR agonist FAP counterscreen | 1,100 tested, under 10 active | calls only at 10 µM | AID 588765 | Am2.2 cells, FAP fluorogen flow cytometry; stronger effect = lower value | shares compounds with Beta2AR agonist;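 active = percent response below a set limit in fluorescence channel 1 and below 50% in channel 8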
Each line names hits and unclear results; the compound was inactive in the other large screens (follow-up assays come after a bar, where shown).

CN1CCN(/N=C/c2ccc(N(c3ccccc3)c3ccccc3)cc2)CC1	tim23-1 inh 76.3, tim10-1 inh 49.6 | tim10-1 conf inactive | tim23-1 confirm inactive
O=C(NC(=S)NC1C2CC3CC(C2)CC1C3)c1ccccc1 (stereo unspecified)	tim23-1 inh 53.9, tim10-1 inh 47.7, TIM10 inh 40.8 | tim10-1 conf 39.1 | TIM10 conf inactive | tim23-1 confirm 66.8
CC1CC(C)(C)N2C(=O)C3(Nc4ccccc4S3)c3cccc1c32 (stereo unspecified)	tim23-1 inh 58.3, tim10-1 inh 61.0, TIM10 inh 47.1 | tim10-1 conf 54.5 | TIM10 conf 61.0 | tim23-1 confirm 62.5
CC1(C(=O)NC(=S)NNC(=O)c2ccncc2)CCCCC1	none
Cc1ccc(Nc2nc(-c3c(C)nc4ccccn34)cs2)cc1	tim23-1 inh 54, tim10-1 inh 51, Beta2AR agonist 43, TIM10 inh 58 | tim10-1 conf 32 | TIM10 conf 58 | tim23-1 confirm 43 | B2AR ag CP1 inactive | B2AR FAP counter inactive
O=C(Nc1ccc(S(=O)(=O)N2CCCCC2c2cccnc2)cc1)c1ccccc1F (stereo unspecified)	tim10-1 inh 52, TIM10 inh 59 | tim10-1 conf 47 | TIM10 conf 43 | B2AR ag CP1 inactive | B2AR FAP counter inactive
CCOC(=O)c1cnc2ccc(C(=O)OC)cc2c1Nc1ccc2c(c1)OCCO2	none
CC(C)c1ccc(CN2CCC(Oc3ccc(C(=O)N4CCCC4)cc3)CC2)cc1	none
CCOC(=O)c1oc2ccc(CNCCO)c(Cl)c2c1C	none
Cn1nnnc1SC1CC(=O)N(c2ccccc2)C1=O (stereo unspecified)	none
CCOC(=O)CSc1nc(N)c(C#N)c(-c2ccc(OCC)cc2)c1C#N	none
Cc1c(Cl)cccc1NC(=O)C1CC2CCC1C2 (stereo unspecified)	none (no result: PfHsp90 set2)
Cc1ccnc(NC(=O)c2ccc([N+](=O)[O-])o2)c1	tim23-1 inh 61, tim10-1 inh 64, Beta2AR agonist 49, TIM10 inh 55 | tim10-1 conf 59 | TIM10 conf inactive | tim23-1 confirm 76 | B2AR ag CP1 inactive | B2AR FAP counter inactive
O=C1NC(=S)S/C1=C/c1ccc(N2CCOCC2)o1	none
Cc1c(C(=O)N2CCc3ccccc3C2)oc2ccc(S(=O)(=O)N3CCCCCC3)cc12	tim10-1 inh 43, Beta2AR agonist 48 | tim10-1 conf inactive | B2AR ag CP1 inactive | B2AR FAP counter inactive
CCCCCCCCCCOC(=O)Cn1c(COc2ccccc2OC)[n+](C)c2ccccc21	tim10-1 inh 46 | tim10-1 conf 65 | B2AR ag CP1 inactive | B2AR FAP counter inactive
O=[N+]([O-])c1cc(S(=O)(=O)C(F)(F)F)ccc1Sc1nc2ccccc2s1	PfHsp90 set2 109, tim10-1 inh 45, Beta2AR agonist 45, TIM10 inh 55 | tim10-1 conf 74 | TIM10 conf 75 | B2AR ag CP1 inactive | B2AR FAP counter inactive
Cc1ccc(-n2nc3c(N4CCC(C(=O)NCCc5ccco5)CC4)nnc(C)c3c2C)cc1	none
CNC(=S)N/N=C1\C(=O)c2cccc3cccc1c23	none | B2AR ag CP1 inactive | B2AR FAP counter inactive
CCS(=O)(=O)NCc1ccc2[nH]c3c(c2c1)CCCC3	none (no result: PfHsp90 set2, Beta2AR agonist)
Cc1cc(C)cc(N2C(=O)CC(Sc3nnnn3-c3ccccc3)C2=O)c1 (stereo unspecified)	tim10-1 inh 51, Beta2AR agonist 51 | tim10-1 conf 51 | B2AR ag CP1 inactive | B2AR FAP counter inactive
CCCCN(C(=O)CSCC(=O)Nc1ccc(C)cc1)c1c(N)n(CCCC)c(=O)[nH]c1=O	none
CCOC(=O)C1=CC[C@@H](c2cc(OC)c(OC)c(OC)c2)N(S(=O)(=O)c2ccc(C)cc2)[C@H]1C(=O)OCC	none
O=C(CSc1nnc(CNC(=O)c2c(F)cccc2F)o1)NCC1CCCO1 (stereo unspecified)	none
O=C(Nc1ccc(F)cc1)c1cccc(N2C(=O)c3ccccc3C2=O)c1	none | B2AR ag CP1 inactive | B2AR FAP counter inactive
O=C1C=CC(=O)N1N(c1ccccc1)c1ccccc1	tim23-1 inh 55, PfHsp90 set2 96, tim10-1 inh 65, TIM10 inh 54 | tim10-1 conf 67 | TIM10 conf 61 | tim23-1 confirm 47
Cc1c(Cl)cccc1NC(=O)Nc1cc(C(C)(C)C)on1	tim23-1 inh 59, tim10-1 inh 59 | tim10-1 conf 26 | tim23-1 confirm 45
Clc1ccc(-n2nnnc2Sc2ncnc3sccc23)cc1	tim23-1 inh 70, tim10-1 inh 43, Beta2AR agonist 54 | tim10-1 conf 33 | tim23-1 confirm 50 | B2AR ag CP1 35 | B2AR FAP counter inactive
O=C(c1ccc(-c2ccc([N+](=O)[O-])cc2)o1)N1CCCCCCC1	tim23-1 inh 76, tim10-1 inh 59, Beta2AR agonist 52, TIM10 inh 63 | tim10-1 conf 55 | TIM10 conf 69 | tim23-1 confirm 53 | B2AR ag CP1 inactive | B2AR FAP counter inactive
CC1CCN(C2=C(NS(=O)(=O)c3ccc(Br)cc3)C(=O)c3ccccc3C2=O)CC1	none
CC(=O)c1cc2c(cc1F)C(C)(C)CCC2(C)C	none (no result: tim23-1 inh, tim10-1 inh, TIM10 inh)
Cc1ccc(S(=O)(=O)c2ccc([N+](=O)[O-])cn2)cc1	tim23-1 inh 75, PfHsp90 set2 95, tim10-1 inh 73, Beta2AR agonist 65, TIM10 inh 73 | tim10-1 conf 68 | TIM10 conf 70 | tim23-1 confirm 75 | B2AR ag CP1 inactive | B2AR FAP counter inactive
COc1cc(/C=C/C(=O)c2c(O)ccc3c(C)cc(=O)oc23)ccc1O	tim23-1 inh 73.3, tim10-1 inh 77.7, TIM10 inh 57.1 | tim10-1 conf 71.8 | TIM10 conf 72.9 | tim23-1 confirm 82.0
O=C(c1cc2c(=O)n3ccccc3nc2s1)N1CCN(Cc2ccc3c(c2)OCO3)CC1	tim10-1 inh 43, Beta2AR agonist 74 (no result: PfHsp90 set2) | tim10-1 conf inactive | B2AR ag CP1 24 | B2AR FAP counter inactive

Bioassay records deposited in PubChem BioAssay by several laboratories.
